Results reported in PubChem BioAssay AID1159580 (chemical genetic matrix, 2015).
The whole screen tested about 5,500 compounds, of which about 2,000 (36%) were called active. Roughly 18% stayed inconclusive and do not appear here. Rule as the data show it: active = normalized growth mostly below about 0.91 (no sharp cut-off); inconclusive = no clear call, values can overlap the other calls; inactive = mostly above about 0.92. The list shows a part of the results.

Assay: chemical genetic growth profiling, strain panel (AID 1159580);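 also: tested at 20 µM; growth read once vehicle control cultures reached saturation at 30 °C; 1 = growth at the plate median or of vehicle wells; lower values mean less growth of the strain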
Conditions: S. cerevisiae deletion strains, growth OD

Measured: normalized growth

COc1cc2c(cc1OC)[C@@H]1C(=O)c3ccc(O)c(CC=C(C)C)c3O[C@@H]1CO2
inactive: locus YAL026C, strain drs2, active compounds read low 1.01 | locus YAL030W, strain snc1, active compounds read low 1.03 | locus YBL061C, strain skt5, active compounds read low 0.958 | locus YBR009C, strain hhf1, active compounds read low 1.03 | locus YBR021W, strain FUR4, active compounds read low 0.989 | locus YBR023C, strain chs3, active compounds read low 0.987 | locus YBR171W, strain sec66, active compounds read low 0.998 | locus YBR229C, strain ROT2, active compounds read low 0.986 | locus YBR231C, strain swc5, active compounds read low 1.01 | locus YCL011C, strain gbp2, active compounds read low 1.06 | locus YCL016C, strain dcc1, active compounds read low 0.965 | locus YCL029C, strain bik1, active compounds read low 0.984 | locus YCL061C, strain MRC1, active compounds read low 0.985 | locus YCL069W, strain vba3, active compounds read low 1 | locus YCR088W, strain abp1, active compounds read low 1 | locus YDL005C, strain med2, active compounds read low 1.05 | locus YDL035C, strain GPR1, active compounds read low 1.02 | locus YDL040C, strain nat1, active compounds read low 0.975 | locus YDL074C, strain BRE1, active compounds read low 0.961 | locus YDL101C, strain DUN1, active compounds read low 0.969 | locus YDL134C, strain PPH21, active compounds read low 0.967 | locus YDL185W, strain tfp1, active compounds read low 0.974 | locus YDL192W, strain arf1, active compounds read low 1.03 | locus YDR001C, strain nth1, active compounds read low 1.01 | locus YDR069C, strain doa4, active compounds read low 1.08 | locus YDR101C, strain arx1, active compounds read low 1.05 | locus YDR137W, strain rgp1, active compounds read low 1.02 | locus YDR159W, strain sac3, active compounds read low 1.07 | locus YDR162C, strain NBP2, active compounds read low 0.978 | locus YDR195W, strain ref2 0.963 | locus YDR297W, strain sur2, active compounds read low 1.05 | locus YDR318W, strain mcm21, active compounds read low 1.01 | locus YDR334W, strain swr1, active compounds read low 1 | locus YDR335W, strain msn5, active compounds read low 1.02 | locus YDR388W, active compounds read low 0.982 | locus YDR392W, strain spt3, active compounds read low 0.91 | locus YDR502C, strain sam2, active compounds read low 0.971 | locus YEL003W, strain gim4, active compounds read low 1.03 | locus YEL037C, strain rad23, active compounds read low 1.03 | locus YEL061C, strain CIN8 (second series), active compounds read low 1.06 | locus YEL061C, strain CIN8, active compounds read low 0.992 | locus YER015W, strain faa2, active compounds read low 1.01 | locus YER016W, strain bim1, active compounds read low 1.07 | locus YER110C, active compounds read low 0.966 | locus YER111C, strain swi4, active compounds read low 1.02 | locus YER155C, strain BEM2 (second series), active compounds read low 0.979 | locus YER155C, strain BEM2, active compounds read low 0.982 | locus YER167W, strain BCK2, active compounds read low 0.998 | locus YFR010W, strain ubp6, active compounds read low 1.01 | locus YGL078C, strain dbp3, active compounds read low 1.02 | locus YGL086W, strain mad1, active compounds read low 1.02 | locus YGL167C, strain pmr1, active compounds read low 0.988 | locus YGL173C, strain kem1, active compounds read low 1.01 | locus YGL227W, strain vid30, active compounds read low 0.997 | locus YGL240W, strain doc1, active compounds read low 1.03 | locus YGL248W, strain PDE1, active compounds read low 0.932 | locus YGL253W, strain hxk2, active compounds read low 1.02 | locus YGR078C, strain PAC10, active compounds read low 0.975 | locus YGR135W, strain pre9, active compounds read low 0.952 | locus YGR229C, strain SMI1, active compounds read low 1.19 | locus YGR252W, strain gcn5, active compounds read low 0.999 | locus YHR013C, strain ard1, active compounds read low 1.02 | locus YHR027C, strain rpn1, active compounds read low 1.03 | locus YHR030C, strain SLT2, active compounds read low 0.994 | locus YHR079C, strain IRE1 (second series), active compounds read low 1 | locus YHR094C, strain hxt1, active compounds read low 0.988 | locus YHR129C, strain ARP1, active compounds read low 0.984 | locus YHR142W, strain chs7, active compounds read low 1.02 | locus YHR200W, strain rpn10, active compounds read low 1 | locus YIL066C, strain RNR3, active compounds read low 0.981 | locus YIL073C, strain SPO22, active compounds read low 0.913 | locus YIL125W, strain kgd1, active compounds read low 0.994 | locus YIR030C, strain dcg1, active compounds read low 0.981 | locus YJL092W, strain hpr5, active compounds read low 1 | locus YJL095W, strain BCK1 (second series), active compounds read low 1.02 | locus YJL095W, strain BCK1, active compounds read low 0.953 | locus YJL115W, strain asf1, active compounds read low 1.06 | locus YJL134W, strain LCB3, active compounds read low 0.978 | locus YJL154C, strain vps35, active compounds read low 1.01 | locus YJL164C, strain tpk1, active compounds read low 1.02 | locus YJL166W, strain qcr8, active compounds read low 1.06
active: locus YAL021C, strain ccr4, active compounds read low 1.12 [resistant] | locus YBR279W, strain paf1, active compounds read low 1.12 [resistant] | locus YJL129C, strain trk1, active compounds read low 1.17 [resistant]
